# Screening results from PubChem BioAssay.
# FBW7 act: activators of human E3 ligase FBW7 | 650,000 compounds, 0.13% hits | AlphaScreen FBW7–phospho-cyclin E peptide binding, activator screen | normalized activity (activation), % at 26.1 µM | Q969H0; in the data active means normalized activity above about 1.9%;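 further: purified mutant Fbw7 with reduced substrate affinity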
# Target sequence (Q969H0 whole entry, looked up): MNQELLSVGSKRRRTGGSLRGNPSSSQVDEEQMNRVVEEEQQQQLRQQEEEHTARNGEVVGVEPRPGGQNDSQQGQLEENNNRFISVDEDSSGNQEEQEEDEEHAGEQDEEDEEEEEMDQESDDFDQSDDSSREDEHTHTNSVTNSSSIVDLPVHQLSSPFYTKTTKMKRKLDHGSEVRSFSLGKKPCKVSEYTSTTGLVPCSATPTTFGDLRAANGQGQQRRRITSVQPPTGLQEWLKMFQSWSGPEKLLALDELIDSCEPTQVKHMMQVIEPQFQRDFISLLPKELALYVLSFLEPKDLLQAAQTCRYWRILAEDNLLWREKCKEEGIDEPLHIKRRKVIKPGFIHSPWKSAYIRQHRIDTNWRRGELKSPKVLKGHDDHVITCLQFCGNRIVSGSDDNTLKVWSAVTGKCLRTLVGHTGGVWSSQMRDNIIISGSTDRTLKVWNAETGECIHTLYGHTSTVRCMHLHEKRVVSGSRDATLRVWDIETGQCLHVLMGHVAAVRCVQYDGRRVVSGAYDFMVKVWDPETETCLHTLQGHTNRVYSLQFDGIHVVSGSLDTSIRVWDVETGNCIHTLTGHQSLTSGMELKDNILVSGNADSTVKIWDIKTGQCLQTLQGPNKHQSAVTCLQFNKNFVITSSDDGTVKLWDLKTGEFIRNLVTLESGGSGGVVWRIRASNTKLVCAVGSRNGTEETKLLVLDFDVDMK
# TEAD-YAP inh: TEAD-YAP interaction inhibition | inhibition, % at 9.12 µM | 640,000 compounds, 1.4% hits | HEK-TIYL cells, TEAD-Gal4/YAP UAS-luciferase luminescence; in the data active means inhibition above about 32%;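 further: 0% = median of test compound wells and 100% = reference inhibitor wells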
# MITF primary: inhibitors of human MITF; inhibition, % at 2.6 µM; AID 1259374; O75030; 650,000 compounds, 0.91% hits; AlphaScreen MITF homodimerization, bead proximity signal; in the data active means inhibition above about 50%;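 further: 0% = vehicle wells with protein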
# GPR151 ag: activates the human receptor GPR151 | activation, % at 11.2 µM | PathHunter beta-arrestin GPR151 cells, luminescence | AID 1508602 | 650,000 compounds, 1% hits; in the data active means activation above about 4.9%;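 further: 0% = median of compound wells and 100% = cells with positive control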
# An asterisk follows results filed as active. An excerpt weighted towards active compounds, which were near 3.4% of everything screened.
SMILES,FBW7 act,TEAD-YAP inh,MITF primary,GPR151 ag
COc1cc(C(=O)N2c3ccccc3-c3c(ssc3=S)C2(C)C)cc(OC)c1OC,0,61*,31,2
CC1=CC=CC2=NC(=O)CC(C)(C(=O)N(CC(=O)NC(C)(C)C)c3ccccc3F)N12 (configuration not stated),0,-1,10,0
O=C1NN(c2ccc(I)cc2)C(=O)/C1=C\c1ccccc1O,0,0,54*,-1
COc1ccccc1NC(=O)C(=S)N1CCCCC1,0,-1,-2,-1
O=C1C=C(NCc2ccccc2)c2ccccc2C1=O,0,51*,12,0
Nc1c(C(=O)N2CCCCC2)sc2nc(-c3cccs3)cc(C(F)(F)F)c12,4.1*,1,-5,0
CCOC(=O)N1CCN(c2cc(N3CCCC3)c(F)cc2[N+](=O)[O-])CC1,0,11,7,-2
CCCCNC(=O)c1ccc(CS(=O)Cc2ccccc2Cl)o1 (configuration not stated),0,9,-1,0
Cc1cc(N2CCOCC2)nc2ccc(NC(=O)Cc3ccc(Cl)cc3)cc12,1,-1,0,-1
COc1cccc(NC(=O)CSc2cn(CC(=O)N3CCOCC3)c3ccccc23)c1,1,2,0,0
CCN(CC)c1ccc(/C=C2/SC(=S)N(CCC(=O)OC)C2=O)cc1,0,62*,16,0
Cc1cc(N/N=C/c2cc([N+](=O)[O-])ccc2O)nc(-c2ccccc2O)n1,0,77*,-12,0
Cc1nc(CC(=O)c2ccc(O)c(O)c2O)cs1,0,-15,79*,-1
NC(=S)N/N=C/c1cc(Cl)cc(Cl)c1O,-3,7,37,0
CC1(C)Cc2c(sc(NC(=O)Nc3ccccc3)c2C#N)CO1,1,-19,10,-4
CCCc1ccc(C(=O)Nc2cnc3ccccc3c2)cc1,0,70*,12,-5
COc1ccc(O)c(/C=N/NC(=O)c2ccccc2O)c1,1,65*,43,1
CCN(CC)CCn1nc2c3c(cccc3c1=O)-c1ccccc1-2,0,81*,9,2
Cc1ccccc1-n1ncc2c(SCC(N)=O)ncnc21,0,4,11,0
CCOC(=O)c1cnc2c(Cl)c(Cl)ccc2c1NC1CCCCC1,0,-6,-3,-1
CCn1nc(-c2ccccn2)nc2c(=O)n(C)c(=O)nc1-2,0,97*,21,-2
Cn1cc(-c2ccc3cnc(Nc4ccc(-n5cnc(N6CCOCC6)n5)cc4)nc3c2OCCN2CCOCC2)cn1,0,96*,33,-2
O=C(CCc1ccccc1)NCCn1nc(-c2cccs2)oc1=O,0,-12,7,-1
CCOC(=O)c1c(NC(=O)C2CC2c2ccccc2)sc(C)c1C (configuration not stated),0,-6,-11,1
CCC1Oc2ccc(C)cc2N(CC(=O)Nc2ccc3c(c2)OCCO3)C1=O (configuration not stated),0,-32,0,-1
SMILES,FBW7 act,TEAD-YAP inh,MITF primary,GPR151 ag
Brc1ccc(C2C3CC=CC3c3c4c(cc5ccccc35)C3C=CCC3CN42)cc1 (configuration not stated),0,-3,-6,0
COC(=O)c1cc(-c2ccc3c(c2)OCO3)no1,0,-11,-9,1
Cn1c2c(c(=O)n(C)c1=O)C(NC(=O)c1cccnc1)(C(F)(F)F)C(=O)N2 (configuration not stated),0,7,4,0
CCN(CC)c1ccc(/C=C/c2nc3ccccc3s2)cc1,-1,64*,-10,-1
S=C(c1ccc(OCc2ccccc2)cc1)N1CCN(c2ccccc2)CC1,0,14,9,-1
O=C(NCc1cccc(C(F)(F)F)c1)c1csc(Nc2ccc(C(F)(F)F)cc2)n1,0,-6,-11,1
O=C(NCCO)c1cccc(-c2cnc3c(Nc4ccc(F)c(Cl)c4)nccn23)c1,0,74*,10,-4
Cc1cccc(N(CC(=O)NCc2ccccc2)C(=O)CCC(=O)Nc2ccccn2)c1,1.9*,-14,8,0
O=C(/C=C/Nc1ccc(I)cc1)c1cccs1,0,41*,23,0
Cc1ccc(C)c(NC(=O)CC(NCCO)C(=O)O)c1 (configuration not stated),0,7,-23,0
COc1cccc(C2=NN3C(C2)c2cccc(OC)c2OC3c2cccc(OC)c2)c1 (configuration not stated),0,38*,6,0
CC(=O)c1ccc(OCC(=O)NCC2Cc3c(F)ccc(-c4ccncc4)c3O2)cc1 (configuration not stated),0,33*,0,4
CN(C)CCN1C(=O)C(=O)/C(=C(\O)c2ccccc2)C1c1ccc(O)cc1 (configuration not stated),1,-1,6,1
COc1ccc(-c2nc(NCCN3CCOCC3)c3ncn(-c4ccccc4)c3n2)cc1,0,47*,16,-1
O=C1NC(=S)S/C1=C/c1ccc[nH]1,0,49*,13,0
CSc1ccccc1C(=O)Nc1nc2cc(C)cc(C)c2s1,0,-10,-16,0
CS(=O)(=O)Nc1cccc(-c2cnc3ccc(NCCCO)nn23)c1,0,58*,-5,1
COc1cccc2cc(-c3csc(NC(C)=O)n3)c(=O)oc12,0,-9,-1,2
COc1ccc(N/N=C(\Cl)C(C)=O)cc1,1.9*,4,20,1
CN1CCN(c2ccc(-c3nc(NCCO)c4ncn(-c5ccccc5)c4n3)cc2)CC1,0,73*,-11,0
COc1ccc(C(=O)CCCCCCC(=O)c2ccc(OC)cc2)cc1,0,-3,-15,0
CC(C)CNC(=O)COC(=O)[C@H](C)Nc1ccc(C(F)(F)F)cc1[N+](=O)[O-],0,2,-3,1
COC(=O)c1ccc(NC(=O)C(C)NS(=O)(=O)c2cc(Cl)ccc2Cl)cc1 (configuration not stated),0,3,6,-1
COc1ccc(Nc2nc(N3CCCC3)c3ccccc3n2)cc1,0,37*,-3,1
Cc1ccc(C)n1-c1ccc(C(=O)O)cc1O,-1,-10,62*,-1
Fc1ccc2nc(Nc3nc(-c4ccncc4)cs3)sc2c1,0,-8,-1,0
COc1ccccc1C1NC(=S)NC(C)=C1C(=O)c1ccccc1 (configuration not stated),0,3,9,2
COc1ccc(CN2CCc3nnc(CCNC(=O)c4ccoc4)n3CC2)c(OC)c1,0,-11,-24,1
Nc1ccc2nc3c(c(Cl)c2c1)CCCC3,0,33*,9,1
